The entries come from a sample that favours hits as a whole.
TcdB inh = TcdB glycohydrolase inhibition | inhibition, % at 9.99 µM | P18177 | TcdB glycohydrolase enzymatic assay, plate reader | hit rate 0.24% among 350,000; in the data active = inhibition above about 10%
BoNT A protease = inhibitors of Botulinum neurotoxin A light chain protease | multiplex microsphere protease substrate cleavage, flow cytometry | inhibition, % at 10 µM | hit rate 0.17% among 360,000 | AID 588499
BoNT-F LC inh = blocks Botulinum neurotoxin F light chain protease | Multiplex microsphere protease cleavage assay, flow cytometry | inhibition, % at 10 µM | hit rate 0.22% among 360,000; in the data active = inhibition above about 35%, passing the limit was not always enough; inconclusive = no clear call, values can overlap the other calls
Autofluor counter = counter-screen for toxin protease inhibitors: compound fluorescence; AID 624483; hit rate 3.1% among 360,000; fluorescence intensity (no concentration beside the values); compound autofluorescence counterscreen, microsphere flow cytometry; hits give high values; in the data active = fluorescence intensity above about 16000; inconclusive = no clear call, values can overlap the other calls
Anthrax LF inh2 = inhibitors of Bacillus anthracis lethal factor protease; P15917; multiplex microsphere protease cleavage assay, LF; inhibition, % at 10 µM; hit rate 0.12% among 360,000; AID 588501
A number is an active result; – = inactive; ? = inconclusive; · = no result given. Cut-off read from the data, not from the text of the source, unless noted: active = inhibition above about 30%; inconclusive = no clear call, values can overlap the other calls; inactive = below that.

SMILES	TcdB inh	BoNT A protease	BoNT-F LC inh	Autofluor counter	Anthrax LF inh2
CC(=O)Nc1sc2c(c1C#N)CCCCC2	·	?	–	23128	–
Cc1ccc(N2C(N)=C(C#N)C(c3cccs3)C3=C2CC(C)(C)CC3=O)cc1 (stereo unspecified)	·	?	–	23727	–
O=C(CSc1nc2ccccc2[nH]1)N1CCN(c2ccccc2)CC1	·	–	–	–	–
CC(C)OC(=O)CC(=O)CSc1nc2c(c(-c3cccs3)c1C#N)CCC2	–	29.5	–	–	–
C[C@@H]1CN([C@H](C)CO)C(=O)CCCn2cc(nn2)CO[C@H]1CN(C)Cc1ccc(C(=O)Nc2ccccc2N)cc1	–	·	·	·	·
CCOC(=O)C(C)Sc1nc2c(c(-c3cccs3)c1C#N)CCC2 (stereo unspecified)	–	–	–	–	–
O=C(C[C@@H]1C=C[C@@H](NC(=O)C2CCC2)[C@@H](CO)O1)Nc1nccs1	–	·	·	·	·
O=C(Nc1ccc(Cl)cc1)N[C@@H]1CC[C@@H](CCn2cc(-c3ccccc3F)nn2)O[C@@H]1CO	–	·	·	·	·
Cc1ccc(N2C(=O)[C@@H]3Cc4ccccc4CN3C2=O)cc1	·	–	–	21075	–
COc1ccc(C(=O)Nc2ccc3c(c2)C(=O)N(C)C[C@@H](OC)[C@H](C)CN(C(=O)C2CC2)[C@H](C)CO3)cc1	–	·	·	·	·
CC1CCN(CCCCOc2ccccc2F)CC1	–	–	–	–	–
CCOC(=O)C1=CC[C@@H](c2ccc(OC)cc2)[C@@H]1C(=O)c1ccccc1	–	·	·	·	·
CC(=O)N1[C@H](C(=O)NCc2ccc(F)cc2)[C@@H](CO)[C@@H]2Cn3c(cccc3=O)[C@@H]21	–	·	·	·	·
COc1ccc(C2N(C(=O)N3CCOCC3)CCN2S(=O)(=O)c2ccc(C)cc2)cc1 (stereo unspecified)	–	–	–	22397	–
COCC(=O)Nc1ccc2c(c1)C(=O)N(C)C[C@H](OC)[C@H](C)CN(C(=O)Cc1ccccn1)[C@@H](C)CO2	–	·	·	·	·
CC(=O)N1CCCCN2[C@H](C1)[C@@H](c1ccc(C#Cc3ccccc3F)cc1)[C@@H]2CO	–	·	·	·	·
Cc1ccc(NNC(=O)c2ccno2)cc1C	88	–	–	–	–
C[C@H](CO)N1C[C@H](C)[C@H](CN(C)Cc2ccc(-c3ccccc3)cc2)Oc2ncc(C#CCN(C)C)cc2C1=O	–	·	·	·	·
CC(C)(C)[S@](=O)N1Cc2cc(C(=O)N3CCCCC3)nc(-c3cccc(-c4cccc(C#N)c4)c3)c2[C@@H]1CCO	–	·	·	·	·
CCN(CC)c1ccc(C=Nc2ccc(C)cc2)c(O)c1	·	–	–	–	–
Clc1cccc(-c2ccc(/C=N/n3cnnc3)o2)c1Cl	–	–	–	–	–
CN(C)/C=C(\C#N)C(=O)Nc1ccc(O)cc1F	19	–	–	?	–
COc1ccc(NS(=O)(=O)c2ccc3c(c2)CCC(=O)N3)c(OC)c1	–	–	–	16726	–
COc1ccc(-c2cc(C(=O)N3CCCCC3)no2)cc1OC	–	–	–	23544	–
Cc1ccc(C)n1-n1c(C)nc2scc(-c3ccccc3)c2c1=O	·	–	–	21049	–
SMILES	TcdB inh	BoNT A protease	BoNT-F LC inh	Autofluor counter	Anthrax LF inh2
COc1ccc(Oc2nnnn2-c2ccccc2)cc1	–	?	–	22772	–
C[C@@H]1CN([C@H](C)CO)C(=O)Cc2cc(NC(=O)Nc3ccc(F)cc3)ccc2O[C@H]1CN(C)Cc1ccc(C(F)(F)F)cc1	–	·	·	·	·
COc1cc(-c2nc(-c3ccccc3)c(-c3cccs3)[nH]2)cc(OC)c1OC	·	–	–	–	–
COC(=O)c1ccc(NC(=O)CCN2CCN(Cc3ccccc3)CC2)cc1	·	–	–	–	–
O=C(Nc1ccc(F)cc1)Nc1ccc2c(c1)[C@H]1C[C@@H](CC(=O)N3CCOCC3)O[C@H](CO)[C@H]1O2	–	·	·	·	·
COc1ccc(OC)c(N2C(=O)C(Cl)=C(N3CCCCC3)C2=O)c1	·	–	–	21020	–
CCCCNC(=O)c1ccc(S(=O)(=O)c2ccc(Cl)cc2)c(NC(C)=O)c1	·	–	–	21746	–
Cc1coc(NC(=O)CSc2nc(-c3ccc(Cl)cc3)cc(C(F)(F)F)c2C#N)n1	·	–	–	16407	–
Cn1c(SCC(=O)OC2CCCCC2)nnc1-c1ccc2c(c1)OCO2	·	–	–	21547	–
COc1ccc(CC2c3cc(OC)c(OC)cc3CCN2C)cc1OC (stereo unspecified)	–	–	–	–	–
Cc1cccc(C(CC(=O)NCc2ccco2)c2ccccc2)c1O (stereo unspecified)	·	–	–	–	–
CC(C)C#Cc1cnc2c(c1)C(=O)N([C@@H](C)CO)C[C@@H](C)[C@@H](CN(C)C(=O)c1ccc3c(c1)OCO3)O2	–	·	·	·	·
CCCc1cc(-c2n[nH]c(C)c2-c2ccc(C(=O)OCC)o2)c(O)cc1O	·	–	–	19356	–
Cc1nc(NC(=O)COC(=O)CCS(=O)(=O)c2ccccc2Cl)c(Cl)cc1Cl	·	?	–	20461	–
CC(C)CC#Cc1cnc2c(c1)C(=O)N([C@H](C)CO)C[C@@H](C)[C@@H](CN(C)C(=O)c1ccc3c(c1)OCO3)O2	–	·	·	·	·
C[C@H]1CN([C@@H](C)CO)C(=O)c2cc(NC(=O)CCN3CCOCC3)ccc2O[C@@H]1CN(C)C(=O)Nc1ccc(F)cc1	–	·	·	·	·
Cc1ccc(CSCCNC(=O)/C=C/c2ccc(Cl)cc2)cc1	–	–	–	21860	–
CC(C)c1nc2sc3ccccc3c(=O)c2c(=O)n1Cc1ccccc1	–	?	?	–	–
